Test results: PubChem BioAssay (EPA / NIEHS)
Results filed as inconclusive are left out. Calls of active or inactive are those of the source. Rule for the calls: active = hit-call score of the fitted dose curve at least 0.9, where 1 is the maximum; inconclusive = response in the unintended direction; inactive = score below 0.9.

What follows are compounds tested against rat Thyrotropin Releasing Hormone Receptor (TRH), Trhr (gene 25570) (UniProt Q01717) (assay: NVS_GPCR_rTRH: NovaScreen (NVS) G Protein-Coupled Receptor Assay for rat Thyrotropin Releasing Hormone Receptor (TRH) (AID 2283329);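 note: hit means lower bound tracer signal versus DMSO baseline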).
Sequence of rat Thyrotropin Releasing Hormone Receptor (TRH), Trhr (gene 25570) (Q01717 whole entry, looked up): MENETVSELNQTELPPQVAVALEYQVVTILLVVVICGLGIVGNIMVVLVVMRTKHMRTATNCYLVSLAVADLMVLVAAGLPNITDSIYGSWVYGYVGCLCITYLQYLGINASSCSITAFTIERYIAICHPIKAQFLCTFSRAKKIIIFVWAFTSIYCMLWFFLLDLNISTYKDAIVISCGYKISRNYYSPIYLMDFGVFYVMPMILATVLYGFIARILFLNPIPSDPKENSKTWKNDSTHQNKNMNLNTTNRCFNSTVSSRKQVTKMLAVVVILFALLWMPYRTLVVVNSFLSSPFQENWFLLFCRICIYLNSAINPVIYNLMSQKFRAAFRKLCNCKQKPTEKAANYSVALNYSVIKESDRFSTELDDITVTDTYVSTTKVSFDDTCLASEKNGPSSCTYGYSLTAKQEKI
Procedure: NVS_GPCR_rTRH is a biochemical, single-readout assay that uses extracted gene-proteins from Rat forebrain membranes in a tissue-based cell-free assay. Measurements were taken 4 hours after chemical dosing in a 48-well plate.NVS_GPCR_rTRH is one of one assay component(s) measured or calculated from the NVS_GPCR_rTRH assay. It is designed to make measurements of radioligand binding, a form of binding reporter, as detected with scintillation counting signals by Filter-based radiodetection technology.Data from the assay component NVS_GPCR_rTRH was analyzed into 1 assay endpoint. This assay endpoint, NVS_GPCR_rTRH, was analyzed in the positive analysis fitting direction relative to DMSO as the negative control and baseline of activity. Using a type of binding reporter, loss-of-signal activity can be used to understand changes in the binding as they relate to the gene Trhr. Furthermore, this assay endpoint can be referred to as a primary readout, because the performed assay has only produced 1 assay endpoint. To generalize the intended target to other relatable targets, this assay endpoint is annotated to the gpcr intended target family, where the subfamily is rhodopsin-like receptor.
Binding assays used specific radioligands (tritiated, iodinated) with non-radioactive competitive displacement ligands in agonist or antagonist protocols (as indicated) and various reference compounds and inhibitors to titrate specific binding to receptors and transporters. Most enzyme assays (CYPs, kinases, phosphatases, proteases, HDACs) used recombinant protein and specific substrates (fluorescence mostly, some colorimetric and radioactive) and inhibitors, followed by a biochemical separation of substrate and product. All assays for the biochemical HTS were initially run in duplicate at a single concentration (10 uM for CYP450 assays and 25 uM for all others). […] Each assay was run with positive and negative controls, and concurrent controls on every plate. The follow-up (secondary) screen tested active chemical-pairs in concentration series, as well as a few additional assays not tested in the primary screen, some selected negative inactives, and several cases re-run in the concentration series for confirmatory purposes.
With `COCCOCCC[Si](C)(O[Si](C)(C)C)O[Si](C)(C)C` the outcome was “inactive”. For `CCN=C1C=CC(=C(c2ccc(N(CC)CC)cc2)c2ccc(N(CC)CC)cc2)c2ccccc21`, the outcome was “inactive”. With `CCCCOC(=O)C(C)O` (stereo unspecified) the outcome was “inactive”. `CCCCCCCC/C=C\CCCCCCCC(=O)OCC(O)CO` (stereo unspecified) was tested, and the outcome was “inactive”. `CCC(Cc1c(I)cc(I)c(N)c1I)C(=O)O` (stereo unspecified) was tested, and the outcome was “inactive”. In the case of `CCCCOC(=O)[C@H](C)O`, the outcome is reported as “inactive”. For `O=C(c1ccccc1)c1ccc(O)cc1O`, the outcome was “inactive”. For `CC(C)(C)c1cc(Cc2cc(C(C)(C)C)c(O)c(C(C)(C)C)c2)cc(C(C)(C)C)c1O`, the outcome was “inactive”. `C[C@]12CC[C@H]3C(=CCc4cc(O)ccc43)[C@@H]1CCC2=O` was tested, and the outcome was “inactive”. With `CCN=c1cc2oc3cc(NCC)c(C)cc3c(-c3ccccc3C(=O)OCC)c-2cc1C` the outcome was “inactive”. In the case of `Cc1ccc([N+](=O)[O-])c(C)c1`, the outcome is reported as “inactive”.
